Compounds with a hit are over-represented: about 19% of the library has one in this group of screens.
TDP1 cell CPT = DT40-hTDP1 cell growth loss with CPT. chicken DT40 Tdp1-/-;hTDP1 cells + 20 nM CPT, ATP luminescence, 48 h. Potency, µM (titrated, usually from 46.2 µM), for inactives: at the highest dose activity change, negative = growth inhibition, most hits filed as inhibitors. 420,000 tested, 12% active. AID 686979; further: potency means the concentration at half of the fitted maximal effect; nearly all actives have a fitted effect of over 55% in size
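Cell growth measured by CellTiter-Glo luminescence after a minimum 48 h, 37 C compound exposure with 20 nM CPT in Tdp1-knockout DT40 cells stably expressing hTDP1, seeded 400/well; qHTS titration format.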
DT40 TDP1 no CPT = qHTS for Inhibitors of human tyrosyl-DNA phosphodiesterase 1 (TDP1): qHTS in cells in absence of CPT; DT40 Tdp1-/- hTDP1 cells, no CPT, ATP luminescence, 48 h; Potency, µM (highest dose often 46.2 µM), for the others: at the top dose activity change, negative = growth inhibition, usual class: inhibitors; 420,000 tested, 15% active; further: potency means the concentration at half of the fitted maximal effect; nearly all actives have a fitted effect of over 55% in size
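Seeded 400 DT40-hTDP1 cells/well (vehicle DMSO, no 20 nM CPT); pinned compounds; ≥48 hr at 37 °C; CellTiter-Glo luminescence as viability measure.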
IL1B secr inh = blocks inflammasome-driven IL-1 beta release; THP-1 LPS/ATP IL-1B secretion, AlphaLISA, 16 h; active compounds read low; activity change, % at 57.5 µM; 360,000 tested, 4.7% active; in the data active means activity change below about -50%; inconclusive means mostly about -30% to -49%
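THP-1 cells pretreated 1 hr with compounds (up to 57.5 uM final), then stimulated with LPS (250 ng/mL final) plus ATP (1.25 mM final); secreted IL-1B measured by AlphaLISA after 16 hr, decreased signal indicating inhibition.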
HT1080NT lethal = kills 2HG-producing HT-1080-NT fibrosarcoma cells. Potency, µM (series often up to 46.1 µM), for the others: top-dose activity, negative = less viability, most hits filed as cytotoxic. 360,000 tested, 1.6% active. HT-1080-NT fibrosarcoma viability, CellTiter-Glo ATP luminescence, 48 h;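 further: NT is the 2HG producing partner of a matched IDH1 knockdown line; potency means the concentration at half of the fitted maximal effect; 0% = DMSO-treated cells and -100% = media-only wells without cells; nearly all actives have a fitted effect of over 55% in size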
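Viability of the 2HG-overproducing fibrosarcoma line after 48 hours of compound exposure at 37 degrees C was determined by luminescence with CellTiter-Glo, and concentration-effect curves were then fitted and categorized.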
HT1080 IDH1KD tx = HT-1080 IDH1 knockdown cell toxicity (counter line); AID 686971; Potency, µM (top dose mostly 46.1 µM), for inactives: top-dose activity, negative = toxicity, usual class: cytotoxic; 360,000 tested, 2% active; HT-1080 IDH1 knockdown viability, ATP luminescence, 48 h;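 further: potency means the concentration at half of the fitted maximal effect; 0% = DMSO wells and -100% = cell-free medium wells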
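Viability of IDH1-knockdown HT-1080 fibrosarcoma cells was assessed by CellTiter-Glo after 48 h at 37 °C with titrated compound; concentration-effect curves were classified by fit quality and response size.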
* = called active by the depositor; ? = inconclusive; · = no result given; [ ] = remark or other dose. Unless noted, the call rests on the fitted dose curve; in most records, active means well fitted curve in the direction sought with a large enough effect; inconclusive means small, poorly fitted or top-dose-only effect, or another doubt; inactive means no such curve, though single readings can be large; an effect the other way counts as inactive or inconclusive. Unless noted, on the % scale 0 is the no-effect control and ±100 the full control effect.

SMILES | TDP1 cell CPT | DT40 TDP1 no CPT | IL1B secr inh | HT1080NT lethal | HT1080 IDH1KD tx
CC(C)OCCCn1c(=O)c2ccccc2n2c(CCC(=O)O)nnc12 | -3.0% | 1.4% | -10.5 | 12.5% | 14.4%
CC1=C(C(=O)N(C)C)CC(CC(=O)NC(c2ccccc2)c2ccccc2)C(=O)N1CCC1=CCCCC1 (stereo not given) | ? | 20.6µM* | -16.2 | -1.6% | -1.2%
CC1=NNC(=O)C1CC(=O)N/N=C/C(Br)=C/c1ccccc1 (stereo not given) | 20.6µM* | 20.6µM* | -3.5 | 9.3% | -1.6%
Cc1ccc(NC(=O)NNC(=O)CN2C(=O)COc3ccccc32)cc1 | -0.5% | 18.1% | 20.0 | -0.5% | 0.4%
COc1ccc(S(=O)(=O)N2CCOCC2)cc1NC(=O)c1cc2ccccc2o1 | ? | 13µM* | -18.3 | -12.3% | -3.3%
CN(CC(=O)Nc1cccc(S(=O)(=O)NC2=NCCC2)c1)Cc1ccccc1Cl | -19.3% | -8.7% | 1.3 | -0.5% | -0.7%
COCCNC(=O)C(=O)N/N=C/c1ccccc1C(F)(F)F | 2.8% | 3.9% | 23.4 | 24.9% | 13.9%
CC(C)(c1ccccc1)c1ccc(OCCCN2CCNCC2)cc1 | 5.8µM* | 7.31µM* | -80.2* | -5.3% | 20.6µM*
Cc1ccc(C(NC(=O)NC(C)c2ccccc2)C(Cl)(Cl)Cl)cc1F (stereo not given) | 18.4µM* | -85.2% | -61.9* | -27.0% | ?
O=C1CC(Sc2nnnn2C2CCCCC2)C(=O)N1c1ccccc1 (stereo not given) | 2.91µM* | 4.11µM* | 3.8 | ? | 5.01µM*
COc1ccc(CCNC(=O)c2ccc3ccccc3n2)cc1 | -29.1% | -27.8% | -12.1 | -0.6% | 2.3%
Cc1ccc(CC2C(=O)N(c3nc(C)cc(C)n3)C(=O)C2C)cc1 (stereo not given) | 1.4% | -20.1% | 9.9 | 14.4% | 12.5%
COc1ccccc1-c1ccc2c(c1)C(C)(Cc1cccc(C#N)c1)C(=O)N2 (stereo not given) | 20.6µM* | 16.4µM* | -9.5 | ? | ?
C[C@H](NC(=O)c1ncn2c1C(=O)N[C@@H](C)C2)C(=O)OC(C)(C)C | 2.1% | -9.8% | -14.8 | 2.2% | -0.4%
CSc1nc(C(=O)N2CCc3c([nH]c4ccccc34)C2c2ccccn2)cs1 (stereo not given) | 1.2% | ? | 0.0 | -28.9% | ?
Cc1ccc(NC(=O)c2cc3c([nH]c2=O)CC(C)(C)CC3=O)cc1 | ? | -24.0% | · | · | ·
COCCn1c(SCC(=O)NC(C)c2ccc(F)cc2)nc2ccccc21 (stereo not given) | -8.6% | -20.0% | -1.8 | 2.3% | -6.2%
Cc1ccc(NC(=O)C(=O)NCC2OCCc3ccccc32)cc1 (stereo not given) | -24.8% | 2.2% | -26.0 | 6.3% | 12.1%
O=C(NCCCN1CCOCC1)c1ccc(Sc2ccccc2Cl)c([N+](=O)[O-])c1 | ? | ? | -52.4* | 1.6% | -8.8%
CCN(CC)c1ccc(NC(=O)CCc2nnc3ccc(N4CCCC4)nn23)c(C)c1 | 14.6µM* | 23.1µM* | 69.7 | 5.1% | 1.4%
Cc1ccc(C(=O)N(c2ccc(C)cc2)S(=O)(=O)c2ccc(Cl)cc2)cc1 | ? | 23.1µM* | · | · | ·
Cc1ccccc1C(OCC(O)CN1CCN(CCO)CC1)c1ccccc1 (stereo not given) | -11.5% | 7.7% | ? | -5.1% | -13.4%
Cc1ccc(S(=O)(=O)NCCCCCCNS(=O)(=O)c2ccc(C)cc2)cc1 | ? | 23.1µM* | -28.5 | -17.7% | -5.0%
O=C(NCC1CCCO1)C1CCCN(S(=O)(=O)c2cc(Cl)ccc2Cl)C1 (stereo not given) | -14.6% | ? | 10.4 | 0.0% | 0.7%
O=C(CSc1nc(-c2ccccc2)c(-c2ccccc2)[nH]1)Nc1ccc2c(c1)OCO2 | ? | 13µM* | 22.4 | ? | ?
SMILES | TDP1 cell CPT | DT40 TDP1 no CPT | IL1B secr inh | HT1080NT lethal | HT1080 IDH1KD tx
O=C(Nc1ccc2c(c1)OCO2)c1cc(-c2ccncc2)nc2ccccc12 | ? | 14.6µM* | 6.1 | 18.4µM* | 18.4µM*
CC(C)CCn1c(Oc2ccc(Cl)cc2)nc2c1c(=O)n(C)c(=O)n2C | ? | ? | -15.2 | -1.0% | -4.7%
CN1CCN(CCOc2ccc(Cc3ccccc3)cc2)CC1 | ? | 4.61µM* | -13.0 | -27.1% | ?
O=S(=O)(N/N=C/c1cccnc1)c1ccc(Cl)c(Cl)c1 | ? | -24.8% | ? | 0.1% | 9.3%
CCC(C)Sc1cccc(-c2nc3cnccn3c2NC2CCCCC2)c1 (stereo not given) | 20.6µM* | 16.4µM* | 0.0 | ? | ?
COc1ccc(CCNC(=O)c2csc3c2CCCC3)cc1 | -15.5% | ? | -16.9 | -20.0% | -20.6%
COc1ccc(CCn2c(C)cc(C(=O)CCl)c2C)cc1OC | 6.51µM* | 5.17µM* | -100.5* | ? | ?
O=C(c1ccccc1)C(O)c1ccccc1 (stereo not given) | 14.9% | 7.5% | -19.8 | · | ·
Cc1cc(OCC(=O)Nc2ccc(N3CCN(C)CC3)cc2)ccc1Cl | ? | -25.6% | ? | -1.3% | -19.7%
CC1(C)CC(=O)C(CSC(=O)c2ccccc2)C(=O)C1 | 13µM* | 13µM* | -15.3 | 3.4% | -15.2%
COc1ccc(/C=C/c2nc(C#N)c(N3CCCCCC3)o2)cc1OC | 11.6µM* | 8.2µM* | · | · | ·
CN(Cc1ccccc1)S(=O)(=O)c1ccc(NC(=S)NC(=O)C(C)(C)C)cc1 | 20.6µM* | 16.4µM* | -12.5 | -2.4% | 0.6%
CCOc1cc(S(=O)(=O)NCc2ccncc2)ccc1Cl | 0.517µM* | 0.581µM* | -1.7 | ? | ?
COc1cccc(CN2CCC3(CCC(CNC(=O)c4cc(C)nn4C)O3)CC2)c1OC (stereo not given) | 4.0%[9.04 µM] | -19.7% | · | · | ·
COc1ccc(C(=O)C2CCCN(C(=O)c3noc4c3CCCC4)C2)c(C)c1 (stereo not given) | ? | 20.6µM* | -23.2 | -1.0% | 5.5%
Cc1ccc(NS(=O)(=O)c2ccc3c(c2)NC(=O)CCS3)c(C)c1 | 23.1µM* | ? | -5.9 | -25.1% | -10.3%
O=C(Nc1ccc(S(=O)(=O)N2CCOCC2)cc1)c1cc(S(=O)(=O)N2CCOCC2)ccc1Cl | 18.4µM* | ? | 34.7 | -9.0% | -10.0%
COC(=O)c1ccsc1NC(=O)CN1CCN(Cc2ccc3c(c2)OCO3)CC1 | ? | ? | -4.0 | -8.0% | -4.9%
CCN1C(=O)S/C(=C/c2cn(C)c3ccccc23)C1=O | -4.3% | -20.2% | -0.4 | 14.2% | 15.9%
O=C1CN(C(=O)c2ccccc2F)C(c2ccc(F)cc2)c2cc(Br)ccc2N1 (stereo not given) | 6.8% | -10.9% | -1.4 | -28.1% | -4.7%
